Results on 8 sequences are retold here after paper PMC7862700, “An all-to-all approach to the identification of sequence-specific readers for epigenetic DNA modifications on cytosine”.

Common to all, as to assay: DAPPL (digital affinity profiling via proximity ligation, sequencing); 10 mM Tris-HCl pH 7.5, 50 mM NaCl, 1 mM DTT, 4% glycerol, room temperature, 30 min; GST-TFs on glutathione beads, 16-mer random dsDNA library, 0.1% formaldehyde crosslink after washing; high values mean tight binding
Holding throughout (details): protein: recombinant; tags: N-terminal GST; dsDNA, one strand shown

The target of one assay is T1, FLI1 (Homo sapiens, UniProt Q01543 1-452).
T1 sequence: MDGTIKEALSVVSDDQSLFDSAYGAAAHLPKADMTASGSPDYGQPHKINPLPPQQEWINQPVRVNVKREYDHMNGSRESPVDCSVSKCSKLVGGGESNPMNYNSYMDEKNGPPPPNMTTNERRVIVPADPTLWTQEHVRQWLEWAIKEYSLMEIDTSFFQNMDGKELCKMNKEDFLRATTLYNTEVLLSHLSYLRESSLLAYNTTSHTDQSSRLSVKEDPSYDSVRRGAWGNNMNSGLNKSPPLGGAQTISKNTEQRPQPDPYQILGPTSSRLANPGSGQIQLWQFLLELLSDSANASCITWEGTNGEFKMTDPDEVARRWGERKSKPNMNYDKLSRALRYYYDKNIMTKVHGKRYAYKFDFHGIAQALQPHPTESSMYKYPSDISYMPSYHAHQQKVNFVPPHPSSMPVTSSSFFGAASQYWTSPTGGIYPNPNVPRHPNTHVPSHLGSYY
In a few lines:
(§1)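 Pools were built from human transcription factors expressed in yeast as GST fusions, captured on glutathione beads and DNA-barcoded, along with a tag-only sample. Incubation with 200 nmole of a 16-mer random double-stranded DNA library lasted 30 min at room temperature in Tris/NaCl/DTT/glycerol buffer, and was followed by washing, 0.1% formaldehyde crosslinking, proximity ligation, PCR amplification and Illumina NextSeq500 sequencing. Binding signal is the quotient of each hexamer's read frequency for a factor and its frequency for the tag-only sample.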

Another assay has as its target T2, ELK1 (Homo sapiens, UniProt P19419 1-428).
T2 sequence: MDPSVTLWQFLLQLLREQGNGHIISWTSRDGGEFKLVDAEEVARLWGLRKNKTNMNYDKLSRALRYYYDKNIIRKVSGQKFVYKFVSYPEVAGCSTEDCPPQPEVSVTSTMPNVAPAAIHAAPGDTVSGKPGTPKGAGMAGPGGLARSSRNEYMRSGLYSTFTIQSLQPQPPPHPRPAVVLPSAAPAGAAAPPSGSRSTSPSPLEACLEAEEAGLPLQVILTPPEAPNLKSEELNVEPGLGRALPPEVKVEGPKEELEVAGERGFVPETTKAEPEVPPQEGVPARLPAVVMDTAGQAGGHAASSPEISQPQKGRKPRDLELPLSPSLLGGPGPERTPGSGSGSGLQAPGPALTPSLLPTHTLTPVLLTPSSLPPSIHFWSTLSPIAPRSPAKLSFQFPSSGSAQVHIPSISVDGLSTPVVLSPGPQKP
In a few lines:
as §1

The target in another assay is T3, GABPA (Homo sapiens, UniProt Q06546 1-454).
T3 sequence: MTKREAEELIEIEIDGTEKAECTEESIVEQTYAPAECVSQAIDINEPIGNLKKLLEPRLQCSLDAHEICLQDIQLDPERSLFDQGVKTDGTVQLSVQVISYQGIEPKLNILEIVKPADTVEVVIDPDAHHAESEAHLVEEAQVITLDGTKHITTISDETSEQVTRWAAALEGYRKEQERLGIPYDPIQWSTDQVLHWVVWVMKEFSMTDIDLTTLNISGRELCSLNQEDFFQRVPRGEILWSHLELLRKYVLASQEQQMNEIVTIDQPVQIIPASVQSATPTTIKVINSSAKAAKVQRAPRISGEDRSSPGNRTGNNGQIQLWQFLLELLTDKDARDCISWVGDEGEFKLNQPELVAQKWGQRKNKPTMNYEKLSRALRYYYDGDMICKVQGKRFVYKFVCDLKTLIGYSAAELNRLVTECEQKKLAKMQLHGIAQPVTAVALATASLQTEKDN
In a few lines:
as §1

For the next assay, the target named is T4, ERG (Homo sapiens, UniProt P11308 1-479).
T4 sequence: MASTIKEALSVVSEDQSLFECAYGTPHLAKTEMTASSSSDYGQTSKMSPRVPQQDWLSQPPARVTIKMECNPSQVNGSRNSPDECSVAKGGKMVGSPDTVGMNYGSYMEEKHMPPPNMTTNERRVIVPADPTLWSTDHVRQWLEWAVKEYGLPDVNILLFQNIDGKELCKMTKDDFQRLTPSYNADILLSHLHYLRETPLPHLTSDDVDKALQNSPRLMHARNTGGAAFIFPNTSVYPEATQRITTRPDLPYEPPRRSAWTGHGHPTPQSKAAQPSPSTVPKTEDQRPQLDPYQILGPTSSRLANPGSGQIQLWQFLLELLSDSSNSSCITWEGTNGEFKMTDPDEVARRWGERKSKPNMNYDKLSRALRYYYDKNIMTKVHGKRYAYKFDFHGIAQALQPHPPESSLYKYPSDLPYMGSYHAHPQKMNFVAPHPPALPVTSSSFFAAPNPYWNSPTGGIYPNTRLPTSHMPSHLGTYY
In a few lines:
as §1

Another assay concerns the target ELF1 (Homo sapiens, UniProt P32519 1-619). In a few lines: as §1
The next assay has as its target T5, EHF (Homo sapiens, UniProt Q9NZC4 1-300).
T5 sequence: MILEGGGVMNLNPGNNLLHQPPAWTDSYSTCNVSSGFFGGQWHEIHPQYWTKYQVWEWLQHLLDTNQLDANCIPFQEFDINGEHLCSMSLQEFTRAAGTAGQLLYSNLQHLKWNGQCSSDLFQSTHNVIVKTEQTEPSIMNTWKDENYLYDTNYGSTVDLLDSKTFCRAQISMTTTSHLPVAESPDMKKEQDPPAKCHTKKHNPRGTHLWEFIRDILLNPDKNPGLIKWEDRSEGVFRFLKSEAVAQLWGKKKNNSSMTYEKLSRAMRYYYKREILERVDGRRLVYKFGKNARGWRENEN
In a few lines:
as §1

For a further assay, the target named is SPI1 (Homo sapiens, UniProt P17947 1-270). In a few lines:
as §1

In another assay the target is SPIB (Homo sapiens, UniProt Q01892 1-262). In a few lines:
as §1

For a further assay, the target named is T6, ELK3 (Homo sapiens, UniProt P41970 1-407).
T6 sequence: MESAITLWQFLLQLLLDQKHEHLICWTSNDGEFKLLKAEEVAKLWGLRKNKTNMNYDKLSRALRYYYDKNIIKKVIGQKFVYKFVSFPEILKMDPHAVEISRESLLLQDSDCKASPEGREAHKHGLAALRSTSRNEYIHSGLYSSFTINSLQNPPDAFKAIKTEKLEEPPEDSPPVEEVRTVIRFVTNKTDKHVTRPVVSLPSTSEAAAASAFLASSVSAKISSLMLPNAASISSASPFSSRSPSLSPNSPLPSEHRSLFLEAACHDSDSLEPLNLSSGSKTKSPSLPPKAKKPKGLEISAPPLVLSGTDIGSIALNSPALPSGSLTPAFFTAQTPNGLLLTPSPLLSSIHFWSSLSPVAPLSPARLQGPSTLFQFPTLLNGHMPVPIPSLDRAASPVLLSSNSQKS
In a few lines:
as §1

SPIB, sequence (Q01892 whole entry): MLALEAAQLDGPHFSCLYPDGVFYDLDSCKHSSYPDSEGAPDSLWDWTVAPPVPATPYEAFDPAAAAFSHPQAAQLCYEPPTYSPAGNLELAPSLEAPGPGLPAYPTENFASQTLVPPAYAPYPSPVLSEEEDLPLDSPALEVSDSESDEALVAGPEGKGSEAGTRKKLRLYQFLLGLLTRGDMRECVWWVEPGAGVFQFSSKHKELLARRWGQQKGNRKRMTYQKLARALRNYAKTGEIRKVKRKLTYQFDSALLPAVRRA
ELF1, sequence (P32519 whole entry): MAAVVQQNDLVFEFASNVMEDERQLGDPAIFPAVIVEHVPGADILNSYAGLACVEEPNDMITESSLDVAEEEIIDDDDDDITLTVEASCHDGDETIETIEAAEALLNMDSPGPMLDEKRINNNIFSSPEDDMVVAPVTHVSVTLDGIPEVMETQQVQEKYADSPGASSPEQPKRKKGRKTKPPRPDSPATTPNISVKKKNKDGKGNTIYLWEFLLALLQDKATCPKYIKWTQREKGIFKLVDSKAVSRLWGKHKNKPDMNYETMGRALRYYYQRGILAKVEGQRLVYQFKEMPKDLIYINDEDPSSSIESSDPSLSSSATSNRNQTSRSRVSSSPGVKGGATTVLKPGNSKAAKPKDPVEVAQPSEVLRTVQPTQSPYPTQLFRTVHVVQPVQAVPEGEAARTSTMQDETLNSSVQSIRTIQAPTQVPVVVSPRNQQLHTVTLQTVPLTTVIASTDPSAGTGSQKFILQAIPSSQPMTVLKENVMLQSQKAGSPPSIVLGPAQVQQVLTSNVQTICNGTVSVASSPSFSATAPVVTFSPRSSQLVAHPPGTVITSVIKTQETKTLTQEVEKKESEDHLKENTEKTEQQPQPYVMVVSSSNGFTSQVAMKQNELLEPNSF

Take TGGACT: the binding signal in the assay with FLI1 is 1.19 fold enrichment (6-mer frequency, TF over GST control); in the assay with ELK1 it was 1.27 fold enrichment (6-mer frequency, TF over GST control); in the assay with GABPA, 1.25 fold enrichment (6-mer frequency, TF over GST control); with ERG, 1.18 fold enrichment (6-mer frequency, TF over GST control); with ELF1, 1.26 fold enrichment (6-mer frequency, TF over GST control); with EHF it was 1.3 fold enrichment (6-mer frequency, TF over GST control). Besides, the binding signal in the assay with SPI1 was 1.18 fold enrichment (6-mer frequency, TF over GST control); with SPIB, 1.41 fold enrichment (6-mer frequency, TF over GST control); with ELK3 it was 1.2 fold enrichment (6-mer frequency, TF over GST control).
For ATAACC, the binding signal was 1.21 fold enrichment (6-mer frequency, TF over GST control) in the assay with FLI1; 1.27 fold enrichment (6-mer frequency, TF over GST control) with ELK1; 1.22 fold enrichment (6-mer frequency, TF over GST control) with GABPA; 1.13 fold enrichment (6-mer frequency, TF over GST control) with ERG; 1.23 fold enrichment (6-mer frequency, TF over GST control) with ELF1; 1.15 fold enrichment (6-mer frequency, TF over GST control) with EHF. Also, the binding signal was 1.06 fold enrichment (6-mer frequency, TF over GST control) with SPI1; 1.25 fold enrichment (6-mer frequency, TF over GST control) in the assay with SPIB; 1.37 fold enrichment (6-mer frequency, TF over GST control) in the assay with ELK3.
TACCTT: the binding signal was 1.36 fold enrichment (6-mer frequency, TF over GST control) with FLI1; 1.33 fold enrichment (6-mer frequency, TF over GST control) with ELK1; 1.36 fold enrichment (6-mer frequency, TF over GST control) with GABPA; 1.42 fold enrichment (6-mer frequency, TF over GST control) in the assay with ERG; 1.3 fold enrichment (6-mer frequency, TF over GST control) in the assay with ELF1; 1.47 fold enrichment (6-mer frequency, TF over GST control) with EHF. Besides, the binding signal in the assay with SPI1 was 1.33 fold enrichment (6-mer frequency, TF over GST control); with SPIB it was 1.42 fold enrichment (6-mer frequency, TF over GST control); with ELK3 it was 1.23 fold enrichment (6-mer frequency, TF over GST control).
In the case of ATAAAA, the binding signal with FLI1 was 1.09 fold enrichment (6-mer frequency, TF over GST control); with ELK1, 1.15 fold enrichment (6-mer frequency, TF over GST control); with GABPA it was 1.1 fold enrichment (6-mer frequency, TF over GST control); with ERG, 1.09 fold enrichment (6-mer frequency, TF over GST control); in the assay with ELF1, 1.12 fold enrichment (6-mer frequency, TF over GST control); with EHF, 1.1 fold enrichment (6-mer frequency, TF over GST control). Moreover, the binding signal with SPI1 was 1.17 fold enrichment (6-mer frequency, TF over GST control); with SPIB, 1.21 fold enrichment (6-mer frequency, TF over GST control); in the assay with ELK3 it was 1.12 fold enrichment (6-mer frequency, TF over GST control).
As for CCTTTT, the binding signal in the assay with FLI1 was 1.49 fold enrichment (6-mer frequency, TF over GST control); in the assay with ELK1 it was 1.46 fold enrichment (6-mer frequency, TF over GST control); in the assay with GABPA it was 1.46 fold enrichment (6-mer frequency, TF over GST control); with ERG, 1.56 fold enrichment (6-mer frequency, TF over GST control); with ELF1, 1.52 fold enrichment (6-mer frequency, TF over GST control); with EHF, 1.49 fold enrichment (6-mer frequency, TF over GST control). The binding signal with SPI1 was 2.05 fold enrichment (6-mer frequency, TF over GST control); in the assay with SPIB, 1.67 fold enrichment (6-mer frequency, TF over GST control); in the assay with ELK3, 1.64 fold enrichment (6-mer frequency, TF over GST control).
In the case of AATCCT, the binding signal with FLI1 was 1.46 fold enrichment (6-mer frequency, TF over GST control); with ELK1, 1.31 fold enrichment (6-mer frequency, TF over GST control); in the assay with GABPA, 1.34 fold enrichment (6-mer frequency, TF over GST control); with ERG, 1.41 fold enrichment (6-mer frequency, TF over GST control); in the assay with ELF1 it was 1.36 fold enrichment (6-mer frequency, TF over GST control); in the assay with EHF it was 1.33 fold enrichment (6-mer frequency, TF over GST control). Further, the binding signal is 1.37 fold enrichment (6-mer frequency, TF over GST control) with SPI1; 1.38 fold enrichment (6-mer frequency, TF over GST control) in the assay with SPIB; 1.46 fold enrichment (6-mer frequency, TF over GST control) in the assay with ELK3.
With CTGCGA, the binding signal in the assay with FLI1 was 1.25 fold enrichment (6-mer frequency, TF over GST control); in the assay with ELK1, 1.31 fold enrichment (6-mer frequency, TF over GST control); with GABPA, 1.34 fold enrichment (6-mer frequency, TF over GST control); with ERG, 1.29 fold enrichment (6-mer frequency, TF over GST control); with ELF1, 1.32 fold enrichment (6-mer frequency, TF over GST control); with EHF, 1.26 fold enrichment (6-mer frequency, TF over GST control). Further, the binding signal is 1.33 fold enrichment (6-mer frequency, TF over GST control) with SPI1; 1.45 fold enrichment (6-mer frequency, TF over GST control) with SPIB; 1.19 fold enrichment (6-mer frequency, TF over GST control) in the assay with ELK3.
Take TATCAC: the binding signal is 1.33 fold enrichment (6-mer frequency, TF over GST control) with FLI1; 1.25 fold enrichment (6-mer frequency, TF over GST control) in the assay with ELK1; 1.04 fold enrichment (6-mer frequency, TF over GST control) with GABPA; 1.17 fold enrichment (6-mer frequency, TF over GST control) with ERG; 1.3 fold enrichment (6-mer frequency, TF over GST control) with ELF1; 1.19 fold enrichment (6-mer frequency, TF over GST control) with EHF. Further, the binding signal with SPI1 is 1.28 fold enrichment (6-mer frequency, TF over GST control); with SPIB it was 1.22 fold enrichment (6-mer frequency, TF over GST control); in the assay with ELK3 it was 1.23 fold enrichment (6-mer frequency, TF over GST control).
